The source of these data is article PMC4336329 (PLoS ONE, 2015).

The structures appear in SMILES notation. Hit rate of the full screen: of about 310,000 compounds, about 14,000 (4.5%) showed an effect of 50% or more. Effects have a minus sign here. Only a selection was taken, and strong results are over-represented in it overall.
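Note: peak tail current of the secondary pulse compared with the same well before compound.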

For this assay, the target named is human ether-à-go-go-related gene (hERG) potassium channel (human, UniProt Q12809). In words: primary screen, population patch clamp on CHO cells stably expressing hERG; higher = less effect of the substance.
Chain of human ether-à-go-go-related gene (hERG) potassium channel (Q12809 whole entry, looked up): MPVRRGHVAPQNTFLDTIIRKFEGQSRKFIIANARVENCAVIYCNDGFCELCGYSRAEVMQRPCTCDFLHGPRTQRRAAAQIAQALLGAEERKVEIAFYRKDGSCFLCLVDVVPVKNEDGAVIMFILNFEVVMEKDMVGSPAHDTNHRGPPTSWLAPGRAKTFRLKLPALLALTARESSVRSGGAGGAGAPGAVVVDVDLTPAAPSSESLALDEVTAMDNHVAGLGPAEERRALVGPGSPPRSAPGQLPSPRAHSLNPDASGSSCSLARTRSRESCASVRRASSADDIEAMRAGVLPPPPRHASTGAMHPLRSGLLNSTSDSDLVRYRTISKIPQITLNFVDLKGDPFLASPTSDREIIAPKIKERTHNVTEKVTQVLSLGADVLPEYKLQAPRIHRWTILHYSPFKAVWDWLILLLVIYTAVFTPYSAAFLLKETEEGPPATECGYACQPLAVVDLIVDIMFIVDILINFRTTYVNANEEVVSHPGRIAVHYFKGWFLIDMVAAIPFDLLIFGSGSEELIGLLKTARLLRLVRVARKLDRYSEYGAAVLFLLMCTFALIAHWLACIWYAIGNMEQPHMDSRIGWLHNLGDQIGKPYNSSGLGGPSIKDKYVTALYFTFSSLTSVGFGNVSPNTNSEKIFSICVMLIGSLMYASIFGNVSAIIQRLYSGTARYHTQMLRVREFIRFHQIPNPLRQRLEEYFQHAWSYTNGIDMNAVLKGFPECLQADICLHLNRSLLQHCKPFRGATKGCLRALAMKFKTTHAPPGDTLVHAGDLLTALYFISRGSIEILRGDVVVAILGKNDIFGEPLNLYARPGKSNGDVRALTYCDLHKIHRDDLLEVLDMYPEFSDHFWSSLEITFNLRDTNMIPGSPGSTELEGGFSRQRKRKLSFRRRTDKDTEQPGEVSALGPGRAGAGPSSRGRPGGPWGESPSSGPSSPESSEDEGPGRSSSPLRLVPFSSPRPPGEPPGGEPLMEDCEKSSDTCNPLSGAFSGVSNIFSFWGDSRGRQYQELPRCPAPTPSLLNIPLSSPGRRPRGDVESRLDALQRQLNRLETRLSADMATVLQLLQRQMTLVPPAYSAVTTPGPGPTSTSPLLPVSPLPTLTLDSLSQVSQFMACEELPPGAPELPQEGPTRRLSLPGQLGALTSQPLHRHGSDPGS
Turning to `Cc1occc1C(=O)N1CCN(C(=O)C2CCCO2)CC1` (centres unmarked), the “hERG current change (%, negative = inhibition) at 10uM” value is -12.2%. For `CS(=O)(=O)c1ccccc1-c1nc(-c2cc(C(F)(F)F)cc(C(F)(F)F)c2)no1`, the “hERG current change (%, negative = inhibition) at 10uM” value is 4.06%. The figure for `COc1cccc(/C=C/C2=CC(C)(C)NC(=S)N2)c1` is 16%; for `COc1ccc(NC(=S)NC(C)C(c2ccccc2)N2CCOCC2)cc1` (centres unmarked) it is 7.52%; for `COc1ccc(OCCN2CCN(C3CC(=O)N(CCC(C)C)C3=O)CC2)cc1` (centres unmarked) it is -63.4%.

As to `O=C(Nc1ccccc1N1CCCC1)c1cccnc1`, the “hERG current change (%, negative = inhibition) at 10uM” value is given as -0.385%. Take `Br.Cc1ccc(C2=CSC3=NCCN23)c(C)c1`: the “hERG current change (%, negative = inhibition) at 10uM” value is on record as -26.8%.

Take `CCS(=O)(=O)N1CCCC(C(=O)c2ccc(OC)cc2C)C1` (centres unmarked): the “hERG current change (%, negative = inhibition) at 10uM” value turned out to be 28.9%. Regarding `CCC/C(=N\NC(=O)c1ccc(CSc2nncn2C)cc1)c1ccccc1`, the “hERG current change (%, negative = inhibition) at 10uM” value turned out to be -8.28%. For `Cc1cc2nc(C)n(CCCNC(=O)Nc3ccc(F)cc3)c2cc1C` the value was -49.9%.

Take `CCN(CC)CC(C)OC(=O)c1cc(OC)c(OC)c(OC)c1.Cl` (centres unmarked): the “hERG current change (%, negative = inhibition) at 10uM” value stood at -11.5%. `OCCC1CN(Cc2ccc3c(c2)CCO3)CCN1C1CCCC1` (centres unmarked): the “hERG current change (%, negative = inhibition) at 10uM” value is -12.7%.

For the compound `O=C(Nc1ccc2c(c1)OCO2)C1CC1(Cl)Cl` (centres unmarked), the “hERG current change (%, negative = inhibition) at 10uM” value was 3.77%.

On to `O=C(O)Cn1c(=O)c2c3c(sc2n(Cc2ccc(F)cc2)c1=O)CCCC3`, for which the “hERG current change (%, negative = inhibition) at 10uM” value is given as 17.9%. The figure for `OC1(CNCc2cn[nH]c2-c2cc3ccccc3o2)CCCCC1` is -28.7%; for `COc1ccc(NC(=O)CN2CCN(C(=S)NC3CCCC3)CC2)cc1` it is -39.1%.

Turning to `O=C(NC1CCCC1)C(c1ccncc1)N(Cc1ccco1)C(=O)c1ccc(-c2ccccc2)[nH]1` (centres unmarked), the “hERG current change (%, negative = inhibition) at 10uM” value is 1.38%.

Regarding `COc1ccc(N(C(=O)c2ccco2)C(C(=O)NC2CCCC2)c2ccncc2)cc1OC` (centres unmarked), the “hERG current change (%, negative = inhibition) at 10uM” value is 5.24%. As to `COc1ccc(C2=Nn3c(nnc3-c3ccco3)SC2)cc1`, the “hERG current change (%, negative = inhibition) at 10uM” value is on record as -63.6%. Regarding `C=CCn1c(SCC(=O)N2CCc3ccccc3C2)nc2sc(CC)cc2c1=O`, the “hERG current change (%, negative = inhibition) at 10uM” value is -34.5%. In the case of `Cc1cccc(Nc2nc(N)c([N+](=O)[O-])c(N3CCN(C)CC3)n2)c1`, the “hERG current change (%, negative = inhibition) at 10uM” value turned out to be -48%. Turning to `CN(C(=O)COC(=O)c1cc(F)c(F)cc1Cl)c1ccccc1`, the “hERG current change (%, negative = inhibition) at 10uM” value came out at 0.987%. As to `COCCNC(=O)C1CCN(S(=O)(=O)c2c(C)noc2/C=C/c2cccs2)CC1`, the “hERG current change (%, negative = inhibition) at 10uM” value is reported as -34.7%.

Regarding `CCN(C(=O)c1ccccc1F)c1nc(-c2ccc(OC)cc2)cs1`, the “hERG current change (%, negative = inhibition) at 10uM” value is 22.8%. Turning to `CCC(C)C(=O)Nc1ccc([N+](=O)[O-])cc1OC` (centres unmarked), the “hERG current change (%, negative = inhibition) at 10uM” value is 4.15%.

For the compound `COc1ccccc1CNC(=O)c1ccc(N(C)S(=O)(=O)c2ccc(C)cc2)cc1`, the “hERG current change (%, negative = inhibition) at 10uM” value was determined as 17.5%.
